Test results taken from PubChem BioAssay AID1159580 (chemical genetic matrix, 2015).
The campaign covered roughly 5,500 compounds. About 2,000 (36%) were called active. Inconclusive results (about 18%) are left out. Rule as the data show it: active = normalized growth mostly below about 0.91 (no sharp cut-off); inconclusive = no clear call, values can overlap the other calls; inactive = mostly above about 0.92. The list shows a part of the results.

Experiment: chemical genetic growth profiling, strain panel (AID 1159580);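 also: tested at 20 µM; growth read once vehicle control cultures reached saturation at 30 °C; 1 = growth at the plate median or of vehicle wells; lower values mean less growth of the strain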
Settings: growth OD
[1] = S. cerevisiae deletion strains, locus YBR021W, strain FUR4, active compounds read low
[2] = S. cerevisiae deletion strains, locus YBR229C, strain ROT2, active compounds read low
[3] = S. cerevisiae deletion strains, locus YCL029C, strain bik1, active compounds read low
[4] = S. cerevisiae deletion strains, locus YDL035C, strain GPR1, active compounds read low
[5] = S. cerevisiae deletion strains, locus YDL074C, strain BRE1, active compounds read low
[6] = S. cerevisiae deletion strains, locus YDL101C, strain DUN1, active compounds read low
[7] = S. cerevisiae deletion strains, locus YDL134C, strain PPH21, active compounds read low
[8] = S. cerevisiae deletion strains, locus YDL185W, strain tfp1, active compounds read low
[9] = S. cerevisiae deletion strains, locus YDL192W, strain arf1, active compounds read low
[10] = S. cerevisiae deletion strains, locus YDR101C, strain arx1, active compounds read low
[11] = S. cerevisiae deletion strains, locus YDR162C, strain NBP2, active compounds read low
[12] = S. cerevisiae deletion strains, locus YDR318W, strain mcm21, active compounds read low
[13] = S. cerevisiae deletion strains, locus YDR388W, active compounds read low
[14] = S. cerevisiae deletion strains, locus YDR502C, strain sam2, active compounds read low
[15] = S. cerevisiae deletion strains, locus YER110C, active compounds read low
[16] = S. cerevisiae deletion strains, locus YER155C, strain BEM2, active compounds read low
[17] = S. cerevisiae deletion strains, locus YER167W, strain BCK2, active compounds read low
[18] = S. cerevisiae deletion strains, locus YGL078C, strain dbp3, active compounds read low
[19] = S. cerevisiae deletion strains, locus YGL086W, strain mad1, active compounds read low
[20] = S. cerevisiae deletion strains, locus YGL248W, strain PDE1, active compounds read low
[21] = S. cerevisiae deletion strains, locus YGR078C, strain PAC10, active compounds read low
[22] = S. cerevisiae deletion strains, locus YGR135W, strain pre9, active compounds read low
[23] = S. cerevisiae deletion strains, locus YGR252W, strain gcn5, active compounds read low
[24] = S. cerevisiae deletion strains, locus YHR030C, strain SLT2, active compounds read low
[25] = S. cerevisiae deletion strains, locus YHR079C, strain IRE1 (second series), active compounds read low
[26] = S. cerevisiae deletion strains, locus YHR094C, strain hxt1, active compounds read low
[27] = S. cerevisiae deletion strains, locus YHR129C, strain ARP1, active compounds read low
[28] = S. cerevisiae deletion strains, locus YHR200W, strain rpn10, active compounds read low
[29] = S. cerevisiae deletion strains, locus YIL066C, strain RNR3, active compounds read low
[30] = S. cerevisiae deletion strains, locus YIL073C, strain SPO22, active compounds read low
[31] = S. cerevisiae deletion strains, locus YIL125W, strain kgd1, active compounds read low
[32] = S. cerevisiae deletion strains, locus YIR030C, strain dcg1, active compounds read low
[33] = S. cerevisiae deletion strains, locus YJL095W, strain BCK1, active compounds read low
[34] = S. cerevisiae deletion strains, locus YJL134W, strain LCB3, active compounds read low
[35] = S. cerevisiae deletion strains, locus YJL168C, strain set2, active compounds read low
[36] = S. cerevisiae deletion strains, locus YJL187C, strain SWE1 (second series), active compounds read low
[37] = S. cerevisiae deletion strains, locus YKL009W, strain mrt4, active compounds read low
[38] = S. cerevisiae deletion strains, locus YKL068W, active compounds read low
[39] = S. cerevisiae deletion strains, locus YKL085W, strain MDH1 (second series), active compounds read low
[40] = S. cerevisiae deletion strains, locus YKL085W, strain MDH1, active compounds read low
[41] = S. cerevisiae deletion strains, locus YKR001C, strain vps1, active compounds read low
[42] = S. cerevisiae deletion strains, locus YLR039C, strain RIC1, active compounds read low
[43] = S. cerevisiae deletion strains, locus YLR058C, strain SHM2, active compounds read low
[44] = S. cerevisiae deletion strains, locus YLR102C, strain apc9, active compounds read low
[45] = S. cerevisiae deletion strains, locus YLR262C, strain YPT6, active compounds read low
[46] = S. cerevisiae deletion strains, locus YLR268W, strain sec22, active compounds read low
[47] = S. cerevisiae deletion strains, locus YLR330W, strain CHS5, active compounds read low
[48] = S. cerevisiae deletion strains, locus YLR342W, strain FKS1 (second series), active compounds read low
[49] = S. cerevisiae deletion strains, locus YLR371W, strain rom2, active compounds read low
[50] = S. cerevisiae deletion strains, locus YLR418C, strain cdc73, active compounds read low
[51] = S. cerevisiae deletion strains, locus YML016C, strain PPZ1, active compounds read low
[52] = S. cerevisiae deletion strains, locus YML032C, strain rad52, active compounds read low
[53] = S. cerevisiae deletion strains, locus YML124C, strain tub3, active compounds read low
[54] = S. cerevisiae deletion strains, locus YMR078C, strain ctf18, active compounds read low
[55] = S. cerevisiae deletion strains, locus YMR223W, strain ubp8, active compounds read low
[56] = S. cerevisiae deletion strains, locus YMR263W, strain SAP30, active compounds read low
[57] = S. cerevisiae deletion strains, locus YMR307W, strain GAS1, active compounds read low
[58] = S. cerevisiae deletion strains, locus YNL067W, strain RPL9B, active compounds read low
[59] = S. cerevisiae deletion strains, locus YNL128W, strain TEP1, active compounds read low
[60] = S. cerevisiae deletion strains, locus YNL153C, strain GIM3, active compounds read low
[61] = S. cerevisiae deletion strains, locus YNL233W, strain BNI4, active compounds read low
[62] = S. cerevisiae deletion strains, locus YNL250W, strain rad50, active compounds read low
[63] = S. cerevisiae deletion strains, locus YNL271C, strain bni1, active compounds read low
[64] = S. cerevisiae deletion strains, locus YNL298W, strain CLA4, active compounds read low
[65] = S. cerevisiae deletion strains, locus YNL307C, strain MCK1, active compounds read low
[66] = S. cerevisiae deletion strains, locus YNR052C, strain pop2, active compounds read low
[67] = S. cerevisiae deletion strains, locus YOL012C, strain htz1
[68] = S. cerevisiae deletion strains, locus YOL147C, strain pex11, active compounds read low
[69] = S. cerevisiae deletion strains, locus YOR061W, strain CKA2, active compounds read low
[70] = S. cerevisiae deletion strains, locus YOR069W, strain VPS5, active compounds read low
[71] = S. cerevisiae deletion strains, locus YOR136W, strain idh2, active compounds read low
[72] = S. cerevisiae deletion strains, locus YOR144C, strain elg1, active compounds read low
[73] = S. cerevisiae deletion strains, locus YOR184W, strain ser1, active compounds read low
[74] = S. cerevisiae deletion strains, locus YOR316C, strain cot1, active compounds read low
[75] = S. cerevisiae deletion strains, locus YPL055C, strain LGE1, active compounds read low
[76] = S. cerevisiae deletion strains, locus YPL241C, strain CIN2, active compounds read low
[77] = S. cerevisiae deletion strains, locus YPR119W, strain clb2, active compounds read low
[78] = S. cerevisiae deletion strains, locus YPR141C, strain kar3, active compounds read low
[79] = S. cerevisiae deletion strains, locus YPR163C, strain tif3, active compounds read low
[80] = S. cerevisiae deletion strains, locus YPR167C, strain met16, active compounds read low
[81] = S. cerevisiae deletion strains, strain wtn01, active compounds read low
[82] = S. cerevisiae strains, strain wild type, active compounds read low

Measured: normalized growth

CCOC(=O)C1=C(O)C(=O)N(Cc2ccccc2)C1
inactive: S. cerevisiae deletion strains, locus YAL013W, strain DEP1, active compounds read low 1.02 | [1] 1.02 | [2] 1 | [3] 1.01 | [4] 1.01 | [5] 1 | [6] 1.01 | [7] 1 | [8] 1.02 | [9] 1.01 | [10] 1 | S. cerevisiae deletion strains, locus YDR150W, strain NUM1, active compounds read low 1.01 | [11] 0.995 | [12] 1.02 | [13] 1 | [14] 0.994 | S. cerevisiae deletion strains, locus YEL061C, strain CIN8, active compounds read low 1.01 | [15] 1.02 | [16] 1 | [17] 1.03 | [18] 1 | [19] 1.02 | [20] 1.01 | [21] 1.01 | [22] 0.987 | S. cerevisiae deletion strains, locus YGR229C, strain SMI1, active compounds read low 1 | [23] 1.02 | [24] 1.01 | [25] 1.02 | [26] 1.01 | [27] 1.02 | [28] 1.01 | [29] 1 | [30] 1.1 | [31] 1 | [32] 1.01 | [33] 1.01 | [34] 1.01 | [35] 1.01 | [36] 1.01 | S. cerevisiae deletion strains, locus YJR043C, strain POL32, active compounds read low 1.04 | S. cerevisiae deletion strains, locus YJR075W, strain HOC1, active compounds read low 0.997 | [37] 1.03 | [38] 1 | [39] 1.02 | [40] 1.02 | S. cerevisiae deletion strains, locus YKL190W, strain CNB1, active compounds read low 1.01 | [41] 1.01 | [42] 1.05 | [43] 1.02 | [44] 1.01 | [45] 0.993 | [46] 0.982 | [47] 1.01 | [48] 1.09 | [49] 1.01 | [50] 0.977 | [51] 1 | [52] 1.03 | [53] 1.01 | [54] 1.02 | [55] 1.03 | [56] 0.999 | [57] 1.03 | [58] 0.99 | [59] 0.985 | [60] 0.994 | [61] 1.01 | [62] 1 | [63] 1.01 | [64] 1 | [65] 1.02 | S. cerevisiae deletion strains, locus YNL322C, strain KRE1, active compounds read low 0.996 | [66] 1.02 | S. cerevisiae deletion strains, locus YOL006C, strain TOP1, active compounds read low 1.01 | [67] 0.868 | [68] 1.01 | [69] 1.01 | [70] 1.01 | [71] 1.02 | [72] 1 | [73] 1.04 | [74] 1.01 | [75] 0.969 | [76] 1 | [77] 1 | [78] 1 | [79] 1.01 | [80] 1.01 | [81] 1 | [82] 1.01

O=c1c(O)cccc2c(C3Oc4cc(O)cc(O)c4CC3O)cc(O)c(O)c12 (stereo not drawn)
active: [2] 0.409 | [3] 0.239 | [4] 0.301 | [5] 0.322 | [6] 0.219 | [7] 0.314 | [8] 0.195 | [9] 0.522 | [10] 0.295 | [11] 0.137 | [12] 0.696 | [13] 0.691 | [14] 0.287 | [16] 0.489 | [17] 0.682 | [18] 0.139 | [19] 0.494 | [20] 0.523 | [21] 0.686 | [22] 0.504 | [23] 0.54 | [24] 0.484 | [25] 0.116 | [26] 0.835 | [27] 0.43 | [28] 0.623 | [29] 0.259 | [30] 0.243 | [31] 0.272 | [32] 0.716 | [33] 0.0943 | [34] 0.58 | [35] 0.913 | [36] 0.118 | [37] 0.0997 | [38] 0.889 | [39] 0.303 | [40] 0.303 | [41] 0.523 | [42] 0.251 | [43] 0.143 | [44] 0.92 | [45] 0.497 | [46] 0.201 | [47] 0.565 | [48] 0.321 | [49] 0.626 | [50] 0.306 | [51] 0.225 | [52] 0.391 | [53] 0.56 | [54] 0.885 | [55] 0.564 | [56] 0.233 | [57] 0.462 | [58] 0.386 | [59] 0.136 | [60] 0.266 | [61] 0.453 | [62] 0.098 | [63] 0.53 | [64] 0.824 | [65] 0.832 | [66] 0.127 | [68] 0.287 | [69] 0.468 | [70] 0.29 | [71] 0.67 | [72] 0.198 | [73] 0.357 | [74] 0.922 | [75] 0.271 | [76] 0.617 | [78] 0.17 | [79] 0.703 | [80] 0.707 | [81] 0.44 | [82] 0.134
inactive: [1] 0.966 | [15] 0.963 | [67] 0.2 | [77] 0.946
